# Results published in PubChem BioAssay (NCATS).
# Activity calls are given as the source filed them. The rule behind the calls is not given here.
# System: HIV-1 nucleocapsid protein NCp7 (binding to TG oligonucleotide)
# Assay: HIV Nucleocapsid (AID 346);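 note: potency is for inhibitors that block NC binding and lower polarization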
# Conditions: HIV-1 NC / fluorescein-TGTGTGTG probe, fluorescence polarization
# Outline: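 Fluorescence polarization binding of 100 nM HIV-1 NC to 10 nM fluorescein-labelled TG4xF oligonucleotide. Buffer was Hepes pH 7.5 with 250mM NaCl, 1uM ZnCl2, TCEP and 2-mercaptoethanol. Compounds were incubated 1 hr at room temperature before the read.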
# Potency is the fitted concentration of half-maximal effect.
row,Structure (SMILES),Potency
1,CN(C)C(=O)c1ccc(-c2cncnc2N2CCNCC2)cc1,> 20 µM (inactive)
2,CC(C)CN1CC2(CCN(C(=O)c3ccco3)CC2)C1,> 20 µM (inactive)
3,c1ccc(CNc2ncncc2-c2ccc3c(c2)OCO3)cc1,> 20 µM (inactive)
4,CCNc1ncc2nc(C)c(=O)n(Cc3cccs3)c2n1,> 20 µM (inactive)
5,CN(Cc1ccco1)c1cc(-c2cccnc2)ncn1,> 20 µM (inactive)
6,COc1ccc(C(=O)N2CCC[C@@]3(CCN(Cc4cc(C(F)(F)F)cc(C(F)(F)F)c4)C3)C2)cc1,> 20 µM (inactive)
7,Cn1cc(-c2nc3cncnc3n(C3CC3)c2=O)c2ccccc21,> 20 µM (inactive)
8,COc1ccc(C(=O)N2CCC3(CCCN(Cc4cc(C(F)(F)F)cc(C(F)(F)F)c4)C3)CC2)cc1,> 4 µM (inactive)
9,CNc1nc(-c2ccccc2C(F)(F)F)nc2ccccc12,> 20 µM (inactive)
10,O=c1c(-c2ccccc2)nc2cncnc2n1Cc1ccccc1Cl,> 20 µM (inactive)
11,O=c1c(-c2ccccc2)nc2cnc(N3CCOCC3)nc2n1CCc1ccccc1,> 20 µM (inactive)
12,COc1cccc(-c2cncnc2N(C)Cc2ccco2)c1,> 20 µM (inactive)
13,COCCNc1nc(-c2cccc(OC)c2)nc2ccccc12,> 20 µM (inactive)
14,CN(C)C(=O)c1ccc(-c2nc(-n3ccnc3)c3ccccc3n2)cc1,> 20 µM (inactive)
15,Cc1noc(C)c1-c1ccc2ncnc(Nc3ccccc3)c2c1,> 20 µM (inactive)
16,COCCn1c(=O)c(-c2cc(F)cc(F)c2)nc2cnc(Nc3cccc(OC)c3)nc21,3.99 µM (active)
17,COc1cccc(Nc2ncc3ncc(=O)n(CCc4ccccc4)c3n2)c1,> 4 µM (inactive)
18,Cc1noc(C)c1-c1nccc(N(C)C)n1,> 20 µM (inactive)
19,CN1CCCC2(CCN(C(=O)c3cc(C(F)(F)F)cc(C(F)(F)F)c3)CC2)C1,> 20 µM (inactive)
20,COc1cccc(Cn2c(=O)c(-c3cccs3)nc3cnc(N4CCNCC4)nc32)c1,> 20 µM (inactive)

row,Structure (SMILES),Potency
1,COc1cccc(Cn2c(=O)c(C)nc3cnc(Oc4cccc(Cl)c4)nc32)c1,> 20 µM (inactive)
2,Cn1c(=O)c(CCc2ccccc2)nc2cnc(N3CCOCC3)nc21,> 20 µM (inactive)
3,COc1ccccc1-c1nccc(Nc2ccc(F)cc2)n1,> 20 µM (inactive)
4,O=C(Nc1cccc(F)c1)N1CCC2(CC1)CCN(C(=O)c1cnccn1)CC2,> 20 µM (inactive)
5,CC(=O)NCCNc1ccnc(-c2ccccc2C(F)(F)F)n1,> 20 µM (inactive)
6,COc1ccc(-c2nc3cnc(Oc4ccccc4)nc3n(CCC#N)c2=O)cc1,16.7 µM (inactive)
7,Cc1cnc(CNc2ccnc(-c3ccccc3CN(C)C)n2)cn1,> 20 µM (inactive)
8,CCNc1ncc2nc(C)c(=O)n(C)c2n1,> 20 µM (inactive)
9,COc1ccc(Oc2ncc3nc(-c4cn(C)c5ccccc45)c(=O)n(C4CC4)c3n2)cc1,> 20 µM (inactive)
10,COCCn1c(=O)c(-c2ccc(Cl)cc2)nc2cnc(N(C)C)nc21,> 20 µM (inactive)
11,COc1ccc(NC(=O)N2CC[C@@]3(CCCN(C(=O)c4cc(C(F)(F)F)cc(C(F)(F)F)c4)C3)C2)cc1,> 20 µM (inactive)
12,COc1cccc(-c2nc(NCc3ccccc3OC)c3ccccc3n2)c1,> 20 µM (inactive)
13,Cc1ccccc1-c1nc(NCc2cccnc2)c2ccccc2n1,> 20 µM (inactive)
14,CN1CCN(c2ncnc3ccc(-c4cccc(C#N)c4)cc23)CC1,> 20 µM (inactive)
15,COC(=O)N1CCC[C@@]2(CCN(c3ccncc3)C2)C1,> 20 µM (inactive)
16,COc1cccc(Cn2c(=O)c(-c3cccs3)nc3cnc(N4CCN(C)CC4)nc32)c1,> 4 µM (inactive)
17,N#Cc1cccc(NC(=O)N2CCCC3(CCN(C(=O)c4ccncc4)CC3)C2)c1,> 20 µM (inactive)
18,CN(C)Cc1ccccc1-c1nc(N(C)Cc2ccco2)c2ccccc2n1,> 20 µM (inactive)
19,FC(F)(F)c1cc(CN2CC3(CCNCC3)C2)cc(C(F)(F)F)c1,> 20 µM (inactive)
20,COc1ccc(CNc2nc(-c3ccccc3CN(C)C)nc3ccccc23)c(OC)c1,> 20 µM (inactive)
